# What was measured:
# Assay in all cases: DAPPL (digital affinity profiling via proximity ligation, sequencing); 10 mM Tris-HCl pH 7.5, 50 mM NaCl, 1 mM DTT, 4% glycerol, room temperature, 30 min; GST-TFs on glutathione beads, 16-mer random dsDNA library, 0.1% formaldehyde crosslink after washing; high values mean tight binding
# [1] = target: T1, FLI1 (Homo sapiens, UniProt Q01543 1-452); conditions: protein: recombinant; tags: N-terminal GST; dsDNA, one strand shown
# T1 sequence: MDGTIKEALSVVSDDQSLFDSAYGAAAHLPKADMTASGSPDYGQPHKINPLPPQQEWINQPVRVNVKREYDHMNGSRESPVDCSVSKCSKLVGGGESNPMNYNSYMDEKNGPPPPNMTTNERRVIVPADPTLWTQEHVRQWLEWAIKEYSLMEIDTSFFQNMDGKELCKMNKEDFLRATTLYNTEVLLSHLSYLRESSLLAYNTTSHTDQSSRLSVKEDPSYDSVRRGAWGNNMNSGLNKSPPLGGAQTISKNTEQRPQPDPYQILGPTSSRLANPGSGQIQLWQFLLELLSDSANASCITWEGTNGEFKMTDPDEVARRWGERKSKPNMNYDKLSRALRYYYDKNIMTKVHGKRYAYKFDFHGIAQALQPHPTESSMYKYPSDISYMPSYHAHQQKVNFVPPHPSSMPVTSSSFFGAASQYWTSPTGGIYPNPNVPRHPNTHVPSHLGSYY
# Procedure, shortened: (§1)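 Human transcription factors fused to GST were expressed in yeast, captured on glutathione beads, given DNA barcodes and pooled with a GST-only negative control. Pools were incubated with 200 nmole of a 16-mer random double-stranded DNA library in Tris/NaCl/DTT/glycerol buffer at room temperature for 30 min. They were then washed, crosslinked with 0.1% formaldehyde, proximity-ligated (BsaI/T4 ligase, 1 h, 37 °C), PCR-amplified and sequenced on an Illumina NextSeq500. Binding signal is each 6-mer's read frequency for a factor divided by its frequency for the GST control.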
# [2] = target: T2, ELK1 (Homo sapiens, UniProt P19419 1-428); conditions: protein: recombinant; tags: N-terminal GST; dsDNA, one strand shown
# T2 sequence: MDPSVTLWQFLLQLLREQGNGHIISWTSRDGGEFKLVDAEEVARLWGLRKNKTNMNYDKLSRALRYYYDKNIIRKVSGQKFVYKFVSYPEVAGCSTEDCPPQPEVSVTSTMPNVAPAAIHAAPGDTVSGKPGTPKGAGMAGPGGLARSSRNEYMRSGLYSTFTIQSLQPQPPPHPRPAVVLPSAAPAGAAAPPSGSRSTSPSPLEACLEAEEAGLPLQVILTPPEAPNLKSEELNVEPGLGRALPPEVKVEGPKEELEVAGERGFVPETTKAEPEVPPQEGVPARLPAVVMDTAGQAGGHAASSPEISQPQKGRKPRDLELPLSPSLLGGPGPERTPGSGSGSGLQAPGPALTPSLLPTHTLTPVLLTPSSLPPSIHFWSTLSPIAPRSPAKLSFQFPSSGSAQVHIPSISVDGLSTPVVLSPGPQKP
# Procedure, shortened: as §1
# [3] = target: T3, GABPA (Homo sapiens, UniProt Q06546 1-454); conditions: protein: recombinant; tags: N-terminal GST; dsDNA, one strand shown
# T3 sequence: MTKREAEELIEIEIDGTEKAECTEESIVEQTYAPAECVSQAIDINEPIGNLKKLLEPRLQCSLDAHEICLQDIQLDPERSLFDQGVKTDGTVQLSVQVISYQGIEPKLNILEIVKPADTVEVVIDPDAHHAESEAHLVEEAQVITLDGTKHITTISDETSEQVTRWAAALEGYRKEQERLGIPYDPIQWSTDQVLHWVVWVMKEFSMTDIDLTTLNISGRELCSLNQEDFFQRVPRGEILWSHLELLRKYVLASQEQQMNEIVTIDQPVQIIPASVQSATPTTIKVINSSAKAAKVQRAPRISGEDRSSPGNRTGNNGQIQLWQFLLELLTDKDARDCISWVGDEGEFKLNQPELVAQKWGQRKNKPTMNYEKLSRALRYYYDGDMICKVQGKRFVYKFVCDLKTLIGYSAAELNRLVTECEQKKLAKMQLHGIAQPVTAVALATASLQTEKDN
# Procedure, shortened: as §1
# [4] = target: T4, ERG (Homo sapiens, UniProt P11308 1-479); conditions: protein: recombinant; tags: N-terminal GST; dsDNA, one strand shown
# T4 sequence: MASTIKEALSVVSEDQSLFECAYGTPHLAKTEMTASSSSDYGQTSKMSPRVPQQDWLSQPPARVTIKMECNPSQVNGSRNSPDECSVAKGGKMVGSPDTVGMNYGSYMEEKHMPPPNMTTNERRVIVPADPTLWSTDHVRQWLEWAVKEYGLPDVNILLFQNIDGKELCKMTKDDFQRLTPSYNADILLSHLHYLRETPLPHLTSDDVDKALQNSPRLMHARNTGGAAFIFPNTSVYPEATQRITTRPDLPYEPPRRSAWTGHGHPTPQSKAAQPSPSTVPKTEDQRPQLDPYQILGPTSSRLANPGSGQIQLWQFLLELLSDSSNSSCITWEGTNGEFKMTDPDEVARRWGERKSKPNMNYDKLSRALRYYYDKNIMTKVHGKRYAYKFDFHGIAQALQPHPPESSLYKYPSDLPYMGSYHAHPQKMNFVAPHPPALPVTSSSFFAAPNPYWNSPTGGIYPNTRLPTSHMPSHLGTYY
# Procedure, shortened: as §1
# [5] = target: ELF1 (Homo sapiens, UniProt P32519 1-619); conditions: protein: recombinant; tags: N-terminal GST; dsDNA, one strand shown
# Chain of ELF1 (P32519 whole entry): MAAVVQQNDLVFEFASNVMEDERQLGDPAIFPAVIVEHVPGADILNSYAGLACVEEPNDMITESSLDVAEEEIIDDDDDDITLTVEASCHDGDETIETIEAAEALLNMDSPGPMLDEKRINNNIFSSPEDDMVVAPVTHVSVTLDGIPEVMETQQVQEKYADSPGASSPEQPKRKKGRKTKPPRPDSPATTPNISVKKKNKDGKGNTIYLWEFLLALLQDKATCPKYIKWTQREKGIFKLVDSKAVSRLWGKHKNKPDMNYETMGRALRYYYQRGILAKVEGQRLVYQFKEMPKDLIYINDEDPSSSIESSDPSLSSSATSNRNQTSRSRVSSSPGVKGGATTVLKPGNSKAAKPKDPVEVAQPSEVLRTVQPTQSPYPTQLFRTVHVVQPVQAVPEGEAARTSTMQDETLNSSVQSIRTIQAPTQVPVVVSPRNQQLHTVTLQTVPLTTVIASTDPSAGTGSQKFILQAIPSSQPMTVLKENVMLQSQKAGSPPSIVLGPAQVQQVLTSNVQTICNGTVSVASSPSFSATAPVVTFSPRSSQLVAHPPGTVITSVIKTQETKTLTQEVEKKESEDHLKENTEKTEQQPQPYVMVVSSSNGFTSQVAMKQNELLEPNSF
# Procedure, shortened: as §1
# [6] = target: T5, EHF (Homo sapiens, UniProt Q9NZC4 1-300); conditions: protein: recombinant; tags: N-terminal GST; dsDNA, one strand shown
# T5 sequence: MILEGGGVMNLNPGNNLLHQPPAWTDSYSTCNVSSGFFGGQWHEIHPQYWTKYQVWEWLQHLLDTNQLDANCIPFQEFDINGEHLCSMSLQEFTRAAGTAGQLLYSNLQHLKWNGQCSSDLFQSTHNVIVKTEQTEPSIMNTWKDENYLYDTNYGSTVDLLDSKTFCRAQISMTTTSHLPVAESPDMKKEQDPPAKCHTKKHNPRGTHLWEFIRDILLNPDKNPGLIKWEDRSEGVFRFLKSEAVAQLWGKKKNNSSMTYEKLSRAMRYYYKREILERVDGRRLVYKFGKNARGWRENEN
# Procedure, shortened: as §1
# [7] = target: SPI1 (Homo sapiens, UniProt P17947 1-270); conditions: protein: recombinant; tags: N-terminal GST; dsDNA, one strand shown
# Procedure, shortened: as §1
# [8] = target: SPIB (Homo sapiens, UniProt Q01892 1-262); conditions: protein: recombinant; tags: N-terminal GST; dsDNA, one strand shown
# Chain of SPIB (Q01892 whole entry): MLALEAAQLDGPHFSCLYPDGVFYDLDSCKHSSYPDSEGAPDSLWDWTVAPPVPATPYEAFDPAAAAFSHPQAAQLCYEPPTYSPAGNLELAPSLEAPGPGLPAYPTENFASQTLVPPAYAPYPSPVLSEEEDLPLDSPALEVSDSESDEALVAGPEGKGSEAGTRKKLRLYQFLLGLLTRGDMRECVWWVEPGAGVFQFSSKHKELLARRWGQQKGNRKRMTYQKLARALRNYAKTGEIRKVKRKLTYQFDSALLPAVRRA
# Procedure, shortened: as §1
# [9] = target: T6, ELK3 (Homo sapiens, UniProt P41970 1-407); conditions: protein: recombinant; tags: N-terminal GST; dsDNA, one strand shown
# T6 sequence: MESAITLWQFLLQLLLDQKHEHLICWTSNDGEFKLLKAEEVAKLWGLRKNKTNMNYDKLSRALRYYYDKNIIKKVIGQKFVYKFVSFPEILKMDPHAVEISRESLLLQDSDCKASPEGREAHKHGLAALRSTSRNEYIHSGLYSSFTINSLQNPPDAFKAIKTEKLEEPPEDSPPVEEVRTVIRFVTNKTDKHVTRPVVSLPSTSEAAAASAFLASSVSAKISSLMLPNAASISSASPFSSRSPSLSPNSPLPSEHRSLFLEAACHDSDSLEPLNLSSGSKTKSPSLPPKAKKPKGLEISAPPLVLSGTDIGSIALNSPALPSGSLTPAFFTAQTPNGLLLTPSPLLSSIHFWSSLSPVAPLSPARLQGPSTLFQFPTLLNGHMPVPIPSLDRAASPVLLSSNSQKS
# Procedure, shortened: as §1
# [10] = target: T7, FEV (Homo sapiens, UniProt Q99581 1-238); conditions: protein: recombinant; tags: N-terminal GST; dsDNA, one strand shown
# T7 sequence: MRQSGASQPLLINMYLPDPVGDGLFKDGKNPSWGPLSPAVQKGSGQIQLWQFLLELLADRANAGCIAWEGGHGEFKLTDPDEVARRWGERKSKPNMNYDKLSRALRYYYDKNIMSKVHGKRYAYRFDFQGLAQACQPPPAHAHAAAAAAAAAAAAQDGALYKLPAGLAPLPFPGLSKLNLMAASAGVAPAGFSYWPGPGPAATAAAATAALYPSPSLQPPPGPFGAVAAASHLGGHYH
# Procedure, shortened: as §1
# [11] = target: ETV5 (Homo sapiens, UniProt P41161 1-510); conditions: protein: recombinant; tags: N-terminal GST; dsDNA, one strand shown
# Chain of ETV5 (P41161 whole entry): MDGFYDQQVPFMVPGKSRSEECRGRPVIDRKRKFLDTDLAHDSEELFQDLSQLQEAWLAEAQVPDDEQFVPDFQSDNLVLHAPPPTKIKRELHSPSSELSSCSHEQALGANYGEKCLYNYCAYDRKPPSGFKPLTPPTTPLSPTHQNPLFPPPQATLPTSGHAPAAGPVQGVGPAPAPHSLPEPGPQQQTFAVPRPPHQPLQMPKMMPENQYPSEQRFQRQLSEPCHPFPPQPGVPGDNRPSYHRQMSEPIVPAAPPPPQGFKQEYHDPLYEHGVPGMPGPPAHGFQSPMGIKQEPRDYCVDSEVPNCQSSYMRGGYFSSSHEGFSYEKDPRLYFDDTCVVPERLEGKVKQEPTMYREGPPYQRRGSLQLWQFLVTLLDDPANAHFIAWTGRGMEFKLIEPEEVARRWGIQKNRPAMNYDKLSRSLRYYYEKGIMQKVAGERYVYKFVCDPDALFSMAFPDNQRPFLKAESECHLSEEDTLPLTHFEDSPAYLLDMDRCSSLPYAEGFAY
# Procedure, shortened: as §1
# [12] = target: HSF1 (Homo sapiens, UniProt Q00613 1-529); conditions: protein: recombinant; tags: N-terminal GST; chain copies: 3; dsDNA, one strand shown
# Chain of HSF1 (Q00613 whole entry): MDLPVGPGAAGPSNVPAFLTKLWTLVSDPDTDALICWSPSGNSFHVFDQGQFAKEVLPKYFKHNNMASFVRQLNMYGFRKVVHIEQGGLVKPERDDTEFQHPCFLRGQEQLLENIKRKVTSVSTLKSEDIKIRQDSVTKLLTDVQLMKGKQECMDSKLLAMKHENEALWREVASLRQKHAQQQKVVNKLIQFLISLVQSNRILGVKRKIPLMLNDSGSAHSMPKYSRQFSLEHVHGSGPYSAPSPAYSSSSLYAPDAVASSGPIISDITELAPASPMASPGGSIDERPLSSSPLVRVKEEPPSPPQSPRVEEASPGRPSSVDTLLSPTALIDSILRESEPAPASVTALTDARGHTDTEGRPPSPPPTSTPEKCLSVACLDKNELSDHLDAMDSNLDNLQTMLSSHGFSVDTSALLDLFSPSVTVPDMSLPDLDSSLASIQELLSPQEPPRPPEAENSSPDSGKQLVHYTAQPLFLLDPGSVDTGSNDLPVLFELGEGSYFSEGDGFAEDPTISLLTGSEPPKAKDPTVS
# Procedure, shortened: as §1
# [13] = target: T8, SPIC (Homo sapiens, UniProt Q8N5J4 1-248); conditions: protein: recombinant; tags: N-terminal GST; dsDNA, one strand shown
# T8 sequence: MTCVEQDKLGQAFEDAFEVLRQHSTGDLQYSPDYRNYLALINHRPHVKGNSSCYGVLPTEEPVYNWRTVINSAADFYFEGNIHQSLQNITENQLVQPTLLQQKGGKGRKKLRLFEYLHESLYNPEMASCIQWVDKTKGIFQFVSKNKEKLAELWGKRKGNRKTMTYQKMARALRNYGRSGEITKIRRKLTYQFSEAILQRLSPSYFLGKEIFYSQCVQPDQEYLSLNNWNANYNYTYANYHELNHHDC
# Procedure, shortened: as §1
# [14] = target: ELF4 (Homo sapiens, UniProt Q99607 1-663); conditions: protein: recombinant; tags: N-terminal GST; dsDNA, one strand shown
# Chain of ELF4 (Q99607 whole entry): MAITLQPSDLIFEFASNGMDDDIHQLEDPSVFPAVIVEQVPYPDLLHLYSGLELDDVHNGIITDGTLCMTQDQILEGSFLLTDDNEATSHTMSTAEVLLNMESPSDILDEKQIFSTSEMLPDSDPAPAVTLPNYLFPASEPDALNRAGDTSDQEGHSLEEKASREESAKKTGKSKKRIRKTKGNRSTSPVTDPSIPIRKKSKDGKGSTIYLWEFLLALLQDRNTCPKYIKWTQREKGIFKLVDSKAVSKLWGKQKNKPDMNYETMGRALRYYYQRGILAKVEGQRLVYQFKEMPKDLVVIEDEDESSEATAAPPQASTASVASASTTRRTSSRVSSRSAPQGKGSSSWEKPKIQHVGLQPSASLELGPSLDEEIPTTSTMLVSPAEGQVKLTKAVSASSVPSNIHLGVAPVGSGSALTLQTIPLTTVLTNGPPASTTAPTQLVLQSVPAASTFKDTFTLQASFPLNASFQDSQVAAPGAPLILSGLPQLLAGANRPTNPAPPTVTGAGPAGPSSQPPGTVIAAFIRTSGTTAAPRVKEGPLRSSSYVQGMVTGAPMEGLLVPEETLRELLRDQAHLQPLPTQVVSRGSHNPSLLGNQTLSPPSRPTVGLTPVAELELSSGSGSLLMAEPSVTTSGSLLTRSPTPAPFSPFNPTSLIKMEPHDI
# Procedure, shortened: as §1
# [15] = target: T9, ELK4 (Homo sapiens, UniProt P28324-2 1-405); conditions: protein: recombinant; tags: N-terminal GST; dsDNA, one strand shown
# T9 sequence: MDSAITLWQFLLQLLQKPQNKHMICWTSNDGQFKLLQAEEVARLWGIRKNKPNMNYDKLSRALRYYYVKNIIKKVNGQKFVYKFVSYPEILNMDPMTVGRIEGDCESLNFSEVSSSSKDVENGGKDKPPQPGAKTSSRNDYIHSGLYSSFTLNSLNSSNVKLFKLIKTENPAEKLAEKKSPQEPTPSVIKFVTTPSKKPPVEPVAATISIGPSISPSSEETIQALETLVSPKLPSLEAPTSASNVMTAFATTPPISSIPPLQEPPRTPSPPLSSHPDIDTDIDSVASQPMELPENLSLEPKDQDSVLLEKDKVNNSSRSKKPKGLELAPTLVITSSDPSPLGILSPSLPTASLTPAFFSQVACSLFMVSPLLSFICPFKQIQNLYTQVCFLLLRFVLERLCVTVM
# Procedure, shortened: as §1
# [16] = target: T10, ETV2 (Homo sapiens, UniProt O00321 1-342); conditions: protein: recombinant; tags: N-terminal GST; dsDNA, one strand shown
# T10 sequence: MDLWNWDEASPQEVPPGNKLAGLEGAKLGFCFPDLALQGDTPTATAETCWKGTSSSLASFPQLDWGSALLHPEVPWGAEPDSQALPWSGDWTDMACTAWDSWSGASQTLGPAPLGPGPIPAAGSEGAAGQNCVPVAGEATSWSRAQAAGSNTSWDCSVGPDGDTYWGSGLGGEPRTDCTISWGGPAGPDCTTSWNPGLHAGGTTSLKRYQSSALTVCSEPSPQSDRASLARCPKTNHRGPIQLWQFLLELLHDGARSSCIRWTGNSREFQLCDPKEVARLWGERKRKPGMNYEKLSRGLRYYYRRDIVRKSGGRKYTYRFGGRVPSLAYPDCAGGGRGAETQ
# Procedure, shortened: as §1
# [17] = target: T11, ELF3 (Homo sapiens, UniProt P78545 1-371); conditions: protein: recombinant; tags: N-terminal GST; dsDNA, one strand shown
# T11 sequence: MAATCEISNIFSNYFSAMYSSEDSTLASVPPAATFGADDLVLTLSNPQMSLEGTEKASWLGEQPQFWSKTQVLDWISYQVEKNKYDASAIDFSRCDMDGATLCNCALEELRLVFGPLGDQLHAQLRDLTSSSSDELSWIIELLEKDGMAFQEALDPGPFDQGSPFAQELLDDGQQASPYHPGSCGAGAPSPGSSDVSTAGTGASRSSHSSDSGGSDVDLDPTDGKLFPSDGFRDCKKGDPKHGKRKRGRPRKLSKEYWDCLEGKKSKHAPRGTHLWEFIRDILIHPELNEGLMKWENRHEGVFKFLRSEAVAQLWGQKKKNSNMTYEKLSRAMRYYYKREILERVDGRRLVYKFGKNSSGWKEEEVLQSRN
# Procedure, shortened: as §1
# [18] = target: CRX (Homo sapiens, UniProt O43186 1-299); conditions: protein: recombinant; tags: N-terminal GST; dsDNA, one strand shown
# Chain of CRX (O43186 whole entry): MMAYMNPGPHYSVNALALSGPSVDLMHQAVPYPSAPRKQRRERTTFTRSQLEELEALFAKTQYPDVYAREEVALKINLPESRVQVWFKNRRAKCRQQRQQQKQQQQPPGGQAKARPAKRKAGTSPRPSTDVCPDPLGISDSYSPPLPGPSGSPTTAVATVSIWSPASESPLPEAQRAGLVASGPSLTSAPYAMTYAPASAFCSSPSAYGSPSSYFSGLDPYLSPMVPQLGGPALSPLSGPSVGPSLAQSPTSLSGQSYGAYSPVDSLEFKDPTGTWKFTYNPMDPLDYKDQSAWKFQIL
# Procedure, shortened: as §1
# [19] = target: ETV1 (Homo sapiens, UniProt P50549 1-477); conditions: protein: recombinant; tags: N-terminal GST; dsDNA, one strand shown
# Chain of ETV1 (P50549 whole entry): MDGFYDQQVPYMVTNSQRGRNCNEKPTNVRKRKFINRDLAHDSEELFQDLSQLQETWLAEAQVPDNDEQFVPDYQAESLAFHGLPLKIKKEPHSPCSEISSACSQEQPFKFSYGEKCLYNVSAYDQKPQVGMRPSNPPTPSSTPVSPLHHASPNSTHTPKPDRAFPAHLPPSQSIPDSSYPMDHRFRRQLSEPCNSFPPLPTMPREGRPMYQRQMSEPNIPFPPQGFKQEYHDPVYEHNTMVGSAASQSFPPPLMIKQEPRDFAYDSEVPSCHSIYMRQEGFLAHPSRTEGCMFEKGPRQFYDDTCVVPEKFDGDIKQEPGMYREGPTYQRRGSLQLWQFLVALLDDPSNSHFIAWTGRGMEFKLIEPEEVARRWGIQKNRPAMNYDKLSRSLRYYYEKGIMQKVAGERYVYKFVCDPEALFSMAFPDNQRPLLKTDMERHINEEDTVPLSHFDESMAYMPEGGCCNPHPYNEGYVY
# Procedure, shortened: as §1
sequence,measurement,setting,value
AATAAG,binding signal,[1],"1.22 fold enrichment (6-mer frequency, TF over GST control)"
same,binding signal,[2],"1.21 fold enrichment (6-mer frequency, TF over GST control)"
same,binding signal,[3],"1.31 fold enrichment (6-mer frequency, TF over GST control)"
same,binding signal,[4],"1.37 fold enrichment (6-mer frequency, TF over GST control)"
same,binding signal,[5],"1.24 fold enrichment (6-mer frequency, TF over GST control)"
same,binding signal,[6],"1.22 fold enrichment (6-mer frequency, TF over GST control)"
same,binding signal,[7],"1.27 fold enrichment (6-mer frequency, TF over GST control)"
same,binding signal,[8],"1.3 fold enrichment (6-mer frequency, TF over GST control)"
same,binding signal,[9],"1.23 fold enrichment (6-mer frequency, TF over GST control)"
same,binding signal,[10],"1.26 fold enrichment (6-mer frequency, TF over GST control)"
same,binding signal,[11],"1.25 fold enrichment (6-mer frequency, TF over GST control)"
same,binding signal,[12],"1.52 fold enrichment (6-mer frequency, TF over GST control)"
same,binding signal,[13],"1.3 fold enrichment (6-mer frequency, TF over GST control)"
same,binding signal,[14],"1.26 fold enrichment (6-mer frequency, TF over GST control)"
same,binding signal,[15],"1.2 fold enrichment (6-mer frequency, TF over GST control)"
same,binding signal,[16],"1.19 fold enrichment (6-mer frequency, TF over GST control)"
same,binding signal,[17],"1.29 fold enrichment (6-mer frequency, TF over GST control)"
same,binding signal,[18],"1.98 fold enrichment (6-mer frequency, TF over GST control)"
same,binding signal,[19],"1.26 fold enrichment (6-mer frequency, TF over GST control)"
